The values that follow come from PMC7862700, “An all-to-all approach to the identification of sequence-specific readers for epigenetic DNA modifications on cytosine”.

Test in all cases: DAPPL (digital affinity profiling via proximity ligation, sequencing); 10 mM Tris-HCl pH 7.5, 50 mM NaCl, 1 mM DTT, 4% glycerol, room temperature, 30 min; GST-TFs on glutathione beads, 16-mer random dsDNA library, 0.1% formaldehyde crosslink after washing; high values mean tight binding
For one assay, the target named is T1, FLI1 (Homo sapiens, UniProt Q01543 1-452).
T1 sequence: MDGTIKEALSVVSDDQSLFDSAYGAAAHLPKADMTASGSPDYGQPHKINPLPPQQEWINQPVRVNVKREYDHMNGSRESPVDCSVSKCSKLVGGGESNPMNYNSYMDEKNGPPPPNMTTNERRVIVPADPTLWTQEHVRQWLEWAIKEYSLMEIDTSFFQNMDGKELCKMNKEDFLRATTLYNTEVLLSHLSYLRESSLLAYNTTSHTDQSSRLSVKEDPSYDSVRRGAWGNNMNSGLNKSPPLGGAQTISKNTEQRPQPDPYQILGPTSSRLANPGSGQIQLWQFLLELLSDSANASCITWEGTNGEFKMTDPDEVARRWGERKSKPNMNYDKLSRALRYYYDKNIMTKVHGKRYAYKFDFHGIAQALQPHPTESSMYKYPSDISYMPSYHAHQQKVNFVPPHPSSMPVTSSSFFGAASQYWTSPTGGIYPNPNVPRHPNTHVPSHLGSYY
The note with it: protein: recombinant; tags: N-terminal GST; dsDNA, one strand shown. The gist of the method:
(§1)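 Sequencing on an Illumina NextSeq500 followed washing, crosslinking with 0.1% formaldehyde, proximity ligation (BsaI/T4 ligase, 1 h, 37 °C) and PCR amplification of pools that had been incubated for 30 min at room temperature with 200 nmole of a random double-stranded 16-mer DNA library in Tris/NaCl/DTT/glycerol buffer. Each pool held DNA-barcoded human transcription factors, expressed in yeast as GST fusions and captured on glutathione beads, plus a tag-only sample. Binding signal is a hexamer's read frequency for a factor divided by its frequency in the tag-only sample.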

Another assay has as its target T2, ELK1 (Homo sapiens, UniProt P19419 1-428).
T2 sequence: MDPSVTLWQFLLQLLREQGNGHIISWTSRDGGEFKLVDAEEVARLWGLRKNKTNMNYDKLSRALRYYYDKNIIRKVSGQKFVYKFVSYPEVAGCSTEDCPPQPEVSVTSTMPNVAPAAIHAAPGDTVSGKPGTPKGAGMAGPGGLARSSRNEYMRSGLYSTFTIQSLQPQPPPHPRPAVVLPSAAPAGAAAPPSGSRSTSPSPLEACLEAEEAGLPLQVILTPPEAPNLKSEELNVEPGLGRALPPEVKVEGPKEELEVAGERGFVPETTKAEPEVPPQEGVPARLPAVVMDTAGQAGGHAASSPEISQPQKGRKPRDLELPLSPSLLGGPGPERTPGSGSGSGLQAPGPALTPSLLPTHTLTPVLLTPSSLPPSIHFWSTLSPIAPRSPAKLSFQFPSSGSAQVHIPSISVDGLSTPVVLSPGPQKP
The note with it: protein: recombinant; tags: N-terminal GST; dsDNA, one strand shown. The method in brief: as §1

The target of another assay is T3, GABPA (Homo sapiens, UniProt Q06546 1-454).
T3 sequence: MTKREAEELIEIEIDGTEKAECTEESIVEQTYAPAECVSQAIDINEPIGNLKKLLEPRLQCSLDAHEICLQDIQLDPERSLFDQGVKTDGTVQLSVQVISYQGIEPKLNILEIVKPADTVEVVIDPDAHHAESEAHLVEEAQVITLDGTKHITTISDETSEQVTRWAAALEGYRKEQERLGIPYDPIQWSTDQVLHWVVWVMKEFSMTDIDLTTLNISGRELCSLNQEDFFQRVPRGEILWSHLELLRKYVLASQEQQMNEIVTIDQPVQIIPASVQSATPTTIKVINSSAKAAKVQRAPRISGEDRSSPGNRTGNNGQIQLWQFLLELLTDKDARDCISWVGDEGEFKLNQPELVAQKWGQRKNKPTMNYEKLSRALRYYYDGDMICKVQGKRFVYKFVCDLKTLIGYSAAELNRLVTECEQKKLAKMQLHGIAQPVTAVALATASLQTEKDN
The note with it: protein: recombinant; tags: N-terminal GST; dsDNA, one strand shown. The gist of the method: as §1

The target in another assay is T4, ERG (Homo sapiens, UniProt P11308 1-479).
T4 sequence: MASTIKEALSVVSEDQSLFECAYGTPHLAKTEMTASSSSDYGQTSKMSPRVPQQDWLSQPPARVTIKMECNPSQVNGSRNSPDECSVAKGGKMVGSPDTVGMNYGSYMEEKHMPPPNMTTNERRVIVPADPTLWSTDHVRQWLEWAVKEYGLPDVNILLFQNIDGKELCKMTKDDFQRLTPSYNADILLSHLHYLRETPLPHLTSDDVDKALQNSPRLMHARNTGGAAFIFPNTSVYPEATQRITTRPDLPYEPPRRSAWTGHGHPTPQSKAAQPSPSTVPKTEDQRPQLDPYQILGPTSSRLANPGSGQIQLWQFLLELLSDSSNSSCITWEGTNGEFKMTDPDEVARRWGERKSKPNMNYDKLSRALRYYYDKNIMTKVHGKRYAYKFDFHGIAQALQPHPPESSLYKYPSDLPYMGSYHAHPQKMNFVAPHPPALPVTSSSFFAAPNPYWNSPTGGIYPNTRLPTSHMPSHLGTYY
The note with it: protein: recombinant; tags: N-terminal GST; dsDNA, one strand shown. The method in brief: as §1

In the next assay the target is ELF1 (Homo sapiens, UniProt P32519 1-619). The note with it: protein: recombinant; tags: N-terminal GST; dsDNA, one strand shown. The gist of the method:
as §1

Another assay concerns the target T5, EHF (Homo sapiens, UniProt Q9NZC4 1-300).
T5 sequence: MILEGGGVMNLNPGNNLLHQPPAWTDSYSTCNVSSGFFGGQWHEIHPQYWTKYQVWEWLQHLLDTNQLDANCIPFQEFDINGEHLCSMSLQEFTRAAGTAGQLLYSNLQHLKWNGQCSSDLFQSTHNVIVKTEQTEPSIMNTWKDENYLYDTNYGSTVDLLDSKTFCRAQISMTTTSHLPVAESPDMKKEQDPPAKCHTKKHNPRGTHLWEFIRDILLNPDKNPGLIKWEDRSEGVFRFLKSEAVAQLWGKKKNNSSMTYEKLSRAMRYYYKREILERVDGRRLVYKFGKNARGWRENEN
The note with it: protein: recombinant; tags: N-terminal GST; dsDNA, one strand shown. The method in brief: as §1

A further assay has as its target SPI1 (Homo sapiens, UniProt P17947 1-270). The note with it: protein: recombinant; tags: N-terminal GST; dsDNA, one strand shown. The gist of the method:
as §1

In the next assay the target is SPIB (Homo sapiens, UniProt Q01892 1-262). To be noted: protein: recombinant; tags: N-terminal GST; dsDNA, one strand shown. The method in brief:
as §1

The target of a further assay is T6, ELK3 (Homo sapiens, UniProt P41970 1-407).
T6 sequence: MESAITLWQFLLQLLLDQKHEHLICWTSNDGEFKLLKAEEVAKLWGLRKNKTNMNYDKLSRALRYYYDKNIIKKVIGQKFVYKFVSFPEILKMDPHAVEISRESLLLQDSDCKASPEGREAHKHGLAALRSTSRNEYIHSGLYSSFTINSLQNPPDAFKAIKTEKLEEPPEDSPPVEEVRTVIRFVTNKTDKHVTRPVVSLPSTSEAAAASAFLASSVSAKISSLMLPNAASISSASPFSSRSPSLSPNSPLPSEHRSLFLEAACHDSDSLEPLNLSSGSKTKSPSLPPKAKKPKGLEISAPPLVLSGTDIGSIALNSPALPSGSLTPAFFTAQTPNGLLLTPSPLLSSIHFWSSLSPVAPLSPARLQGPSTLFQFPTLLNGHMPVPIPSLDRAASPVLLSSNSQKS
To be noted: protein: recombinant; tags: N-terminal GST; dsDNA, one strand shown. The gist of the method:
as §1

For another assay, the target named is T7, FEV (Homo sapiens, UniProt Q99581 1-238).
T7 sequence: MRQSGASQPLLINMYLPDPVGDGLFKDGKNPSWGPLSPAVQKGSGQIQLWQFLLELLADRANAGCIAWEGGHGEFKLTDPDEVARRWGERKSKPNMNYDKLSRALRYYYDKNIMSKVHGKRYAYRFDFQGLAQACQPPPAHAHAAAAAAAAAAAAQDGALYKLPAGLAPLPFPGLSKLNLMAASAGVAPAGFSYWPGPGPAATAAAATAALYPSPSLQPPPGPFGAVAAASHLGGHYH
To be noted: protein: recombinant; tags: N-terminal GST; dsDNA, one strand shown. The gist of the method:
as §1

Another assay deals with ETV5 (Homo sapiens, UniProt P41161 1-510). The note with it: protein: recombinant; tags: N-terminal GST; dsDNA, one strand shown. The method in brief:
as §1

In the next assay the target is HSF1 (Homo sapiens, UniProt Q00613 1-529). The note with it: protein: recombinant; tags: N-terminal GST; chain copies: 3; dsDNA, one strand shown. The method in brief:
as §1

In a further assay the target is T8, SPIC (Homo sapiens, UniProt Q8N5J4 1-248).
T8 sequence: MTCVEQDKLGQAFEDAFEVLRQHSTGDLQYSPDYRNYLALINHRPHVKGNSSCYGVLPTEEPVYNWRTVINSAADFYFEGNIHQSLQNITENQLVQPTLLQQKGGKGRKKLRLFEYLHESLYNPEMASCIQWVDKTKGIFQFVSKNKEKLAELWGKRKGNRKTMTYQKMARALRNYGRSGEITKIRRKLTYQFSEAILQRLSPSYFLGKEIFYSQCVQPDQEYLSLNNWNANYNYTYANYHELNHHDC
To be noted: protein: recombinant; tags: N-terminal GST; dsDNA, one strand shown. The gist of the method: as §1

The target in the next assay is ELF4 (Homo sapiens, UniProt Q99607 1-663). To be noted: protein: recombinant; tags: N-terminal GST; dsDNA, one strand shown. The method in brief:
as §1

The next assay concerns the target T9, ELK4 (Homo sapiens, UniProt P28324-2 1-405).
T9 sequence: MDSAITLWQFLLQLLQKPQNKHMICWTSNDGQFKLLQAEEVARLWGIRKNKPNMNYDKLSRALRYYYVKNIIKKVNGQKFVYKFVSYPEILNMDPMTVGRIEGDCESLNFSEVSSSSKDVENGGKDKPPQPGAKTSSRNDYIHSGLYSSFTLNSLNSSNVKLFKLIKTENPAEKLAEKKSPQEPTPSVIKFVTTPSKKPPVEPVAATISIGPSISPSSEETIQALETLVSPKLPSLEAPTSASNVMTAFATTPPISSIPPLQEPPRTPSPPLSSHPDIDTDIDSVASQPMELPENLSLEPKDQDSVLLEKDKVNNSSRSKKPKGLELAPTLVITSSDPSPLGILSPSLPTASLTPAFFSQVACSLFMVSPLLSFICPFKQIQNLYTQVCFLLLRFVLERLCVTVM
To be noted: protein: recombinant; tags: N-terminal GST; dsDNA, one strand shown. The method in brief:
as §1

A further assay has as its target T10, ETV2 (Homo sapiens, UniProt O00321 1-342).
T10 sequence: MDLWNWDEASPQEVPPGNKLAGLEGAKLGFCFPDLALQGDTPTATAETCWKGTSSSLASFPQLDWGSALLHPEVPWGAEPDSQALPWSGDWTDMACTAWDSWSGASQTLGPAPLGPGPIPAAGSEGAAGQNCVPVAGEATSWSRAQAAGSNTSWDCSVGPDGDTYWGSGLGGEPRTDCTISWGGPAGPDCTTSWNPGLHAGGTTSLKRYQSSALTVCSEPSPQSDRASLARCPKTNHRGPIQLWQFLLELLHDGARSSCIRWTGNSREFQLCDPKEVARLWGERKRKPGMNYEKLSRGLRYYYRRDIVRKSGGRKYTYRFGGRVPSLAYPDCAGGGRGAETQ
To be noted: protein: recombinant; tags: N-terminal GST; dsDNA, one strand shown. The method in brief:
as §1

The target of the next assay is T11, ELF3 (Homo sapiens, UniProt P78545 1-371).
T11 sequence: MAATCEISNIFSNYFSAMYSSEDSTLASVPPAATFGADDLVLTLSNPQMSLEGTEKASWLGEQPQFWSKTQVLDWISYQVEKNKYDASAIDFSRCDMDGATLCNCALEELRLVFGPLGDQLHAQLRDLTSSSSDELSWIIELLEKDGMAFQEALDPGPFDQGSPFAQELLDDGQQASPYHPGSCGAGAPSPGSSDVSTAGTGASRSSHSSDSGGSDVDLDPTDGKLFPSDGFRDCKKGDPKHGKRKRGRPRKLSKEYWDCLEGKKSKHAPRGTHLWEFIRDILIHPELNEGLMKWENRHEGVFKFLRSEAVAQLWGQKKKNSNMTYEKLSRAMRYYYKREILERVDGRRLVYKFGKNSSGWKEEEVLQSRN
The note with it: protein: recombinant; tags: N-terminal GST; dsDNA, one strand shown. The gist of the method: as §1

For another assay, the target named is ETV1 (Homo sapiens, UniProt P50549 1-477). To be noted: protein: recombinant; tags: N-terminal GST; dsDNA, one strand shown. The method in brief: as §1
Sequence of ETV1 (P50549 whole entry): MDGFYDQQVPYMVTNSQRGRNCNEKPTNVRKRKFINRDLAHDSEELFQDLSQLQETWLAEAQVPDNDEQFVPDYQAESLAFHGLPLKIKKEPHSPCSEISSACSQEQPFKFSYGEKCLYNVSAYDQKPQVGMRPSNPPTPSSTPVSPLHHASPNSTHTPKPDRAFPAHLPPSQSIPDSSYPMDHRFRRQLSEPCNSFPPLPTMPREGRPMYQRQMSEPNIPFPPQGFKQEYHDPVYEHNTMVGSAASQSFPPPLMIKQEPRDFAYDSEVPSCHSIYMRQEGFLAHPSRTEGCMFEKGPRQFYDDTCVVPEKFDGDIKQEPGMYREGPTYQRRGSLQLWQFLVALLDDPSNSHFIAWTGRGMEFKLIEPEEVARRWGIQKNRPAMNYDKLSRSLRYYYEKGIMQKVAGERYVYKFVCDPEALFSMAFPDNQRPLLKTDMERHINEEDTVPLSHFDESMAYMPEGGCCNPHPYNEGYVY

Sequence of ETV5 (P41161 whole entry): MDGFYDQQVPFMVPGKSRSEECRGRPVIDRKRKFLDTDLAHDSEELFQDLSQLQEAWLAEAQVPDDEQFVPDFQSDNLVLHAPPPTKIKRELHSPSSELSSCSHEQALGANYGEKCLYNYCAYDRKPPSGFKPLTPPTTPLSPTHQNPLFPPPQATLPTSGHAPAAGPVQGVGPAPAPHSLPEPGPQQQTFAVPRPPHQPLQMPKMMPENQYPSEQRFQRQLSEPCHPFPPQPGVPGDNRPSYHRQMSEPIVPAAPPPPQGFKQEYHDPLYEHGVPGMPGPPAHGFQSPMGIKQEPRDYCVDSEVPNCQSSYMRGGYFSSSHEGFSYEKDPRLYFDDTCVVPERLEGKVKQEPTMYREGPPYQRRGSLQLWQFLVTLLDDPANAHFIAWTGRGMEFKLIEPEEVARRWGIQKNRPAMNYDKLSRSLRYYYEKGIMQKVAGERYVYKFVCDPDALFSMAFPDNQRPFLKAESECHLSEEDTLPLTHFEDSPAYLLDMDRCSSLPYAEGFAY
Sequence of SPIB (Q01892 whole entry): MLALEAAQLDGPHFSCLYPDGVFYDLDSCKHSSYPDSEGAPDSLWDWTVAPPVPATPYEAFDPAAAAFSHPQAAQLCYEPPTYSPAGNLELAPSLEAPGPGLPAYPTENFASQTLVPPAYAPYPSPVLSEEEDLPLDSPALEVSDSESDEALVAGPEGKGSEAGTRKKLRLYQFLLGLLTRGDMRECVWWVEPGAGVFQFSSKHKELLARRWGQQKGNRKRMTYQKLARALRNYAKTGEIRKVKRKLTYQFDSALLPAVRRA
Sequence of ELF1 (P32519 whole entry): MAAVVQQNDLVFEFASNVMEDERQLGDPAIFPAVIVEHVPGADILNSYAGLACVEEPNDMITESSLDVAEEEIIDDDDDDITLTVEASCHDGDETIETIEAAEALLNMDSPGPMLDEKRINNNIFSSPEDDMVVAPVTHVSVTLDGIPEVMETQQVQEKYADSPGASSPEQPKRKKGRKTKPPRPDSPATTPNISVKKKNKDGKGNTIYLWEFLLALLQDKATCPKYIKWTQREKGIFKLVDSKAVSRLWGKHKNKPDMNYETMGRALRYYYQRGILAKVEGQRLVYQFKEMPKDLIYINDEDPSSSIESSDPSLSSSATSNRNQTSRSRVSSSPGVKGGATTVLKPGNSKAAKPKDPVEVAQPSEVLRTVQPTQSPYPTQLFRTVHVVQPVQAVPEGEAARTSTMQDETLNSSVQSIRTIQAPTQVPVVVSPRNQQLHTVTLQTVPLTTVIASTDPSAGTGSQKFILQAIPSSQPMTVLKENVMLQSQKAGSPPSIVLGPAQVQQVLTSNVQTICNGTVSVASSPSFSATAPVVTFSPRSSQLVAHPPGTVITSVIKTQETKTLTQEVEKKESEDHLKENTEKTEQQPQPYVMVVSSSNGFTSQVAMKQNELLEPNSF
Sequence of ELF4 (Q99607 whole entry): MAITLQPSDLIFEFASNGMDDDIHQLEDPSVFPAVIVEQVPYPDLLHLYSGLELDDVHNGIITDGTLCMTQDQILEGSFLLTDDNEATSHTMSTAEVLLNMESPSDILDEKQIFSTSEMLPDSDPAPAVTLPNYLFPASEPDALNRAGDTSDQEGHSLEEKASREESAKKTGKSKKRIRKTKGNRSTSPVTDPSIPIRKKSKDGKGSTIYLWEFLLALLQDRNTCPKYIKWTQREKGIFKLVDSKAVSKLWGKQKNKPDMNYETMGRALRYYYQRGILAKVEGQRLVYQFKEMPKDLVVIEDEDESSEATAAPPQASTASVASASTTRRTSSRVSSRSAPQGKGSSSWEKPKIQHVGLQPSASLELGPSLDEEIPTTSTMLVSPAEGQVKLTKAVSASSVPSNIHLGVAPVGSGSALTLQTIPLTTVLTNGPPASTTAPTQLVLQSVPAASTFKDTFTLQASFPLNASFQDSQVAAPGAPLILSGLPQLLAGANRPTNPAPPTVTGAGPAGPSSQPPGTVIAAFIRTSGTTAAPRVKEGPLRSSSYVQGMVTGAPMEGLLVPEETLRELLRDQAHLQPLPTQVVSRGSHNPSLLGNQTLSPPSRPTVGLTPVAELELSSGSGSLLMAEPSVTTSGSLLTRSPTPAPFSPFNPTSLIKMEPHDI
Sequence of HSF1 (Q00613 whole entry): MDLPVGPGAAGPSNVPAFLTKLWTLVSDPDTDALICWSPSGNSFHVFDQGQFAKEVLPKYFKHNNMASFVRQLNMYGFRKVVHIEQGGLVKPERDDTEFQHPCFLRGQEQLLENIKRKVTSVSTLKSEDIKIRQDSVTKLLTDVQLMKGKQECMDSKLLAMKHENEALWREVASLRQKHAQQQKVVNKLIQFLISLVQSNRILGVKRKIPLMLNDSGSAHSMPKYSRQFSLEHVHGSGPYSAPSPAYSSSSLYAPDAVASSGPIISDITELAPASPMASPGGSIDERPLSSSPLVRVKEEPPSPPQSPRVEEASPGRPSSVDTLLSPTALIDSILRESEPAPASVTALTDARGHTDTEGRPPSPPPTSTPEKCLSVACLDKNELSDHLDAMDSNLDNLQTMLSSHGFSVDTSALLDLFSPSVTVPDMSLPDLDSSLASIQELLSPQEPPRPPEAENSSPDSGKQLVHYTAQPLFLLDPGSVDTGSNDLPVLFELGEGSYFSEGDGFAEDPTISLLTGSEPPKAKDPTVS

GTTCCC: the binding signal was 1.36 fold enrichment (6-mer frequency, TF over GST control) in the assay with FLI1; 1.27 fold enrichment (6-mer frequency, TF over GST control) with ELK1; 1.33 fold enrichment (6-mer frequency, TF over GST control) in the assay with GABPA; 1.25 fold enrichment (6-mer frequency, TF over GST control) with ERG; 1.28 fold enrichment (6-mer frequency, TF over GST control) with ELF1; 1.28 fold enrichment (6-mer frequency, TF over GST control) in the assay with EHF. Further, the binding signal with SPI1 is 1.71 fold enrichment (6-mer frequency, TF over GST control); with SPIB, 1.37 fold enrichment (6-mer frequency, TF over GST control); with ELK3, 1.23 fold enrichment (6-mer frequency, TF over GST control); with FEV, 1.27 fold enrichment (6-mer frequency, TF over GST control); with ETV5, 1.22 fold enrichment (6-mer frequency, TF over GST control); with HSF1, 1.26 fold enrichment (6-mer frequency, TF over GST control). Also, the binding signal with SPIC is 1.38 fold enrichment (6-mer frequency, TF over GST control); in the assay with ELF4, 1.36 fold enrichment (6-mer frequency, TF over GST control); with ELK4, 1.19 fold enrichment (6-mer frequency, TF over GST control); in the assay with ETV2, 1.12 fold enrichment (6-mer frequency, TF over GST control); in the assay with ELF3, 1.23 fold enrichment (6-mer frequency, TF over GST control); in the assay with ETV1, 1.39 fold enrichment (6-mer frequency, TF over GST control).
